Data taken from article PMC9911399, “Two distinct binding modes provide the RNA-binding protein RbFox with extraordinary sequence specificity”.
Changes are numbered by the printed parent chain; changes in the protein carry UniProt numbers. The full ranking holds about 16,000 sequences; the median of “ka relative to ugcaugu” is about 0.096, and the highest 2% start at about 0.35. The full list was thinned out, with the highest values kept by preference.

T1: RBFOX1 RRM RbFoxmut (Fox-RRM*) (Homo sapiens, UniProt Q9NWB1 109-208, R118D;E147R;N151S;E152T)
T1 sequence: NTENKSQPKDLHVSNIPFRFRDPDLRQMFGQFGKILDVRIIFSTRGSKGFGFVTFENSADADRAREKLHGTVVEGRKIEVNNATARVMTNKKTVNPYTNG

B1: ACUUGAG (DNA:RNA)
RNA: GGGAGACCGGAAUUCAGAUUGUCCACUUGAGUUAAAUCCCGUCGUAGCCACCA
DNA 1: CAATCTGAATTCCGGTCTCCC
DNA 2: TGGTGGCTACGACGGGATT
B2: AGGGUAC (DNA:RNA)
RNA: B1 RNA with C26G, U27G, U28G, G29U, G31C
DNA 1: CAATCTGAATTCCGGTCTCCC
DNA 2: TGGTGGCTACGACGGGATT
B3: UUAACCU (DNA:RNA)
RNA: GGGAGACCGGAAUUCAGAUUGUCCUUAACCUUUAAAUCCCGUCGUAGCCACCA
DNA 1: CAATCTGAATTCCGGTCTCCC
DNA 2: TGGTGGCTACGACGGGATT
B4: UCCAUCA (DNA:RNA)
RNA: B3 RNA with U26C, A27C, C29U, U31A
DNA 1: CAATCTGAATTCCGGTCTCCC
DNA 2: TGGTGGCTACGACGGGATT
B5: GGCAGCU (DNA:RNA)
RNA: B3 RNA with U25G, U26G, A27C, C29G
DNA 1: CAATCTGAATTCCGGTCTCCC
DNA 2: TGGTGGCTACGACGGGATT
B6: GUCGAGC (DNA:RNA)
RNA: B3 RNA with U25G, A27C, A28G, C29A, C30G, U31C
DNA 1: CAATCTGAATTCCGGTCTCCC
DNA 2: TGGTGGCTACGACGGGATT
B7: CGCAUGG (DNA:RNA)
RNA: B1 RNA with A25C, C26G, U27C, U28A, G29U, A30G
DNA 1: CAATCTGAATTCCGGTCTCCC
DNA 2: TGGTGGCTACGACGGGATT
B8: GCAUGGU (DNA:RNA)
RNA: B1 RNA with A25G, U27A, A30G, G31U
DNA 1: CAATCTGAATTCCGGTCTCCC
DNA 2: TGGTGGCTACGACGGGATT
B9: GCAUAGC (DNA:RNA)
RNA: B1 RNA with A25G, U27A, G29A, A30G, G31C
DNA 1: CAATCTGAATTCCGGTCTCCC
DNA 2: TGGTGGCTACGACGGGATT
B10: CCAUGGU (DNA:RNA)
RNA: B1 RNA with A25C, U27A, A30G, G31U
DNA 1: CAATCTGAATTCCGGTCTCCC
DNA 2: TGGTGGCTACGACGGGATT
B11: GCAUGGG (DNA:RNA)
RNA: B1 RNA with A25G, U27A, A30G
DNA 1: CAATCTGAATTCCGGTCTCCC
DNA 2: TGGTGGCTACGACGGGATT
B12: GCAUGGC (DNA:RNA)
RNA: B1 RNA with A25G, U27A, A30G, G31C
DNA 1: CAATCTGAATTCCGGTCTCCC
DNA 2: TGGTGGCTACGACGGGATT
B13: GUCAUGG (DNA:RNA)
RNA: B3 RNA with U25G, A27C, C29U, C30G, U31G
DNA 1: CAATCTGAATTCCGGTCTCCC
DNA 2: TGGTGGCTACGACGGGATT
B14: GCAAUGG (DNA:RNA)
RNA: B1 RNA with A25G, U27A, U28A, G29U, A30G
DNA 1: CAATCTGAATTCCGGTCTCCC
DNA 2: TGGTGGCTACGACGGGATT
B15: GCAUUGG (DNA:RNA)
RNA: B1 RNA with A25G, U27A, G29U, A30G
DNA 1: CAATCTGAATTCCGGTCTCCC
DNA 2: TGGTGGCTACGACGGGATT
B16: GCAUGGA (DNA:RNA)
RNA: B1 RNA with A25G, U27A, A30G, G31A
DNA 1: CAATCTGAATTCCGGTCTCCC
DNA 2: TGGTGGCTACGACGGGATT
B17: GCCAUGG (DNA:RNA)
RNA: B1 RNA with A25G, U27C, U28A, G29U, A30G
DNA 1: CAATCTGAATTCCGGTCTCCC
DNA 2: TGGTGGCTACGACGGGATT
B18: GGCAUGG (DNA:RNA)
RNA: B1 RNA with A25G, C26G, U27C, U28A, G29U, A30G
DNA 1: CAATCTGAATTCCGGTCTCCC
DNA 2: TGGTGGCTACGACGGGATT
B19: UGGUGUC (DNA:RNA)
RNA: B1 RNA with A25U, C26G, U27G, A30U, G31C
DNA 1: CAATCTGAATTCCGGTCTCCC
DNA 2: TGGTGGCTACGACGGGATT
B20: AAUUGGG (DNA:RNA)
RNA: B1 RNA with C26A, A30G
DNA 1: CAATCTGAATTCCGGTCTCCC
DNA 2: TGGTGGCTACGACGGGATT
B21: UGUUGGC (DNA:RNA)
RNA: B1 RNA with A25U, C26G, A30G, G31C
DNA 1: CAATCTGAATTCCGGTCTCCC
DNA 2: TGGTGGCTACGACGGGATT
B22: GUUAACC (DNA:RNA)
RNA: B3 RNA with U25G, A27U, C29A, U31C
DNA 1: CAATCTGAATTCCGGTCTCCC
DNA 2: TGGTGGCTACGACGGGATT
B23: UUCCCAG (DNA:RNA)
RNA: B3 RNA with A27C, A28C, C30A, U31G
DNA 1: CAATCTGAATTCCGGTCTCCC
DNA 2: TGGTGGCTACGACGGGATT
B24: GUUACAG (DNA:RNA)
RNA: B1 RNA with A25G, C26U, U28A, G29C
DNA 1: CAATCTGAATTCCGGTCTCCC
DNA 2: TGGTGGCTACGACGGGATT
B25: GUUCAGG (DNA:RNA)
RNA: B1 RNA with A25G, C26U, U28C, G29A, A30G
DNA 1: CAATCTGAATTCCGGTCTCCC
DNA 2: TGGTGGCTACGACGGGATT
B26: GUCCAGG (DNA:RNA)
RNA: B1 RNA with A25G, C26U, U27C, U28C, G29A, A30G
DNA 1: CAATCTGAATTCCGGTCTCCC
DNA 2: TGGTGGCTACGACGGGATT
B27: AGGUUUG (DNA:RNA)
RNA: B1 RNA with C26G, U27G, G29U, A30U
DNA 1: CAATCTGAATTCCGGTCTCCC
DNA 2: TGGTGGCTACGACGGGATT
B28: ACCAGGU (DNA:RNA)
RNA: B1 RNA with U27C, U28A, A30G, G31U
DNA 1: CAATCTGAATTCCGGTCTCCC
DNA 2: TGGTGGCTACGACGGGATT
B29: AGGUUCG (DNA:RNA)
RNA: B1 RNA with C26G, U27G, G29U, A30C
DNA 1: CAATCTGAATTCCGGTCTCCC
DNA 2: TGGTGGCTACGACGGGATT
B30: AGGUUGU (DNA:RNA)
RNA: B1 RNA with C26G, U27G, G29U, A30G, G31U
DNA 1: CAATCTGAATTCCGGTCTCCC
DNA 2: TGGTGGCTACGACGGGATT
B31: AGCGAUU (DNA:RNA)
RNA: B1 RNA with C26G, U27C, U28G, G29A, A30U, G31U
DNA 1: CAATCTGAATTCCGGTCTCCC
DNA 2: TGGTGGCTACGACGGGATT

target: T1, RBFOX1 RRM RbFoxmut (Fox-RRM*); assay: EMSA; HiTS-Eq, 1 nM pool, 10 min; buffer printed only for the single-RNA assays: 10 mM Tris pH 7.5, 150 mM NaCl, 3.4 mM EDTA, 0.001% NP-40, 30 C; details: tags: His6 N-terminal (pET28a); label: 5' 32P
Summary of the method: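 Purified wild-type or mutant RbFox RRM at increasing concentrations was equilibrated with 1 nM of 5′-radiolabelled RNA carrying 7 randomized nucleotides for 10 min in 50 µL. Unbound RNA was separated by 8% native PAGE and sequenced. Relative association constants came from read-count changes of each RNA species compared with the control reaction, normalised to the cognate motif.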

| Binder | binding signal |
| --- | --- |
| B1 | 0.13 KA relative to UGCAUGU |
| B2 | 0.106 KA relative to UGCAUGU |
| B3 | 0.0822 KA relative to UGCAUGU |
| B4 | 0.0673 KA relative to UGCAUGU |
| B5 | 0.0642 KA relative to UGCAUGU |
| B6 | 0.0952 KA relative to UGCAUGU |
| B7 | 0.804 KA relative to UGCAUGU |
| B8 | 0.753 KA relative to UGCAUGU |
| B9 | 0.126 KA relative to UGCAUGU |
| B10 | 0.125 KA relative to UGCAUGU |
| B11 | 0.322 KA relative to UGCAUGU |
| B12 | 0.497 KA relative to UGCAUGU |
| B13 | 0.154 KA relative to UGCAUGU |
| B14 | 0.0714 KA relative to UGCAUGU |
| B15 | 0.179 KA relative to UGCAUGU |
| B16 | 0.23 KA relative to UGCAUGU |

| Binder | binding signal |
| --- | --- |
| B17 | 0.12 KA relative to UGCAUGU |
| B18 | 0.524 KA relative to UGCAUGU |
| B19 | 0.281 KA relative to UGCAUGU |
| B20 | 0.0731 KA relative to UGCAUGU |
| B21 | 0.0854 KA relative to UGCAUGU |
| B22 | 0.0736 KA relative to UGCAUGU |
| B23 | 0.103 KA relative to UGCAUGU |
| B24 | 0.114 KA relative to UGCAUGU |
| B25 | 0.0776 KA relative to UGCAUGU |
| B26 | 0.0991 KA relative to UGCAUGU |
| B27 | 0.525 KA relative to UGCAUGU |
| B28 | 0.11 KA relative to UGCAUGU |
| B29 | 0.357 KA relative to UGCAUGU |
| B30 | 0.332 KA relative to UGCAUGU |
| B31 | 0.072 KA relative to UGCAUGU |
